Cruzain Triton: cruzain (T. cruzi) inhibition with detergent; P25779; purified cruzain, Z-FR-AMC fluorescence, 0.01% Triton; Potency, µM, most hits filed as inhibitors; actives 0.43% (n = 200,000); AID 1478; also: nearly all actives have a fitted effect of over 40% in size
Target sequence (P25779 123-467 limits assumed): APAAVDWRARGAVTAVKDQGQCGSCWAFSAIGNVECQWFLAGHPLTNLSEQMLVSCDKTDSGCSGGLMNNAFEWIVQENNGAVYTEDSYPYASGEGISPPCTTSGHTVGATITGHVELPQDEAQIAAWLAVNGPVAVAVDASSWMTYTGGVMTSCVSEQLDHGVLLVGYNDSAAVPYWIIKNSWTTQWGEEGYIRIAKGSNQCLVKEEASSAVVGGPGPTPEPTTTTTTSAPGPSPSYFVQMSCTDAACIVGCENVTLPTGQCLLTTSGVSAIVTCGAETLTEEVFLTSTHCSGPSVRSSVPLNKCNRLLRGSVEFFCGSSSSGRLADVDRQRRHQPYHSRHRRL
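Z-FR-AMC hydrolysis (2 uM substrate) by cruzain (1.5 nM) monitored kinetically at ex 360/em 450 nm after 15 min room-temperature compound exposure; 0.01% Triton X-100, pH 5.5, 5 mM DTT.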
Cruzain inh noDet: inhibitors of Trypanosoma cruzi cruzain without detergent; actives 2.3% (n = 200,000); P25779; Potency, µM, most hits filed as inhibitors; purified cruzain, Z-FR-AMC fluorescence, no detergent; also: nearly all actives have a fitted effect of over 40% in size
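Detergent-free condition (0.00005% Triton X-100) in acetate buffer pH 5.5 with DTT. 1.5 nM enzyme and compound were pre-mixed 15 min, then 2 uM Z-FR-AMC substrate added; reaction progress from fluorescence change between first and third reads (60 s).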
A number is an active result; . = inactive; ? = inconclusive. An excerpt weighted towards active compounds, which were near 2.5% of everything screened. Calls follow the shape of the dose curve; as a rule, active = well fitted curve in the direction sought with a large enough effect; inconclusive = small, poorly fitted or top-dose-only effect, or another doubt; inactive = no such curve, though single readings can be large; an effect the other way counts as inactive or inconclusive.

SMILES	Cruzain Triton	Cruzain inh noDet
Cc1ccc(NS(=O)(=O)c2ccc3[nH]c4c(c3c2)CCCCC4)cc1	.	.
C=C(C)C(=O)OC	.	.
CC(=O)c1cccc(NC(=O)c2sc(-n3nc(C)c(CCC(C)C)c3C)nc2C)c1	.	.
Cc1ccccc1Nc1sc(C(=O)c2ccccc2)c(N)c1S(C)(=O)=O	.	.
CCOc1ccccc1CNC(=O)Cn1ncn2nc(-c3cccs3)cc2c1=O	.	.
COC(=O)c1ccccc1NC(=O)c1cc(CN2CCOCC2)on1	.	.
CC(NC(=O)/C(C#N)=C1\N=C(NC(=O)c2cccs2)c2ccccc21)c1ccccc1 (stereo not given)	.	16µM
O=C(Nc1ccc(Cn2cccn2)cc1)c1ccc(COc2ccc(Br)cc2)cc1	.	13µM
C[C@H]1C(c2ccccc2)=NN(c2ccccc2)[C@@H]1CO	.	.
CCc1ccc(-c2nc(NC(=O)c3ccc(OCC(=O)Nc4ccc(F)cc4)c(OC)c3)sc2C)cc1	.	3.98µM
O=C1c2ccccc2C(=O)C12OC2c1ccc(Cl)cc1 (stereo not given)	.	.
COc1ccc(Oc2ncc3nc(-c4cccs4)c(=O)n(Cc4cccc(OC)c4)c3n2)cc1	.	12.6µM
COc1ccc2[nH]c(=O)c(CN(CCO)S(=O)(=O)c3c(C)ccc4nsnc34)cc2c1	.	.
Cc1cc(/C=N/Nc2ccc([N+](=O)[O-])cn2)c(C)n1-c1ccccc1	.	4µM
Cc1ccc2nc(/C(C#N)=C\c3ccc(Oc4ccc([N+](=O)[O-])cn4)cc3)[nH]c2c1	.	10µM
O=C1SC(SCc2ccccc2)=N/C1=C\c1ccco1	.	.
Cc1ccc(/C=C(\C#N)c2nn(-c3ccccc3)c(N)c2C#N)cc1	.	.
O=C(Nc1nc2ccccc2s1)c1ccc(Cl)s1	.	?
COC(=O)C1=C(C)N=c2s/c(=C/c3cccs3)c(=O)n2C1c1cccs1 (stereo not given)	.	.
O=C(CCn1cnc2onc(-c3ccc(F)cc3)c2c1=O)Nc1ccc(F)c(Cl)c1	.	.
COc1cccc(-c2nc3c(c(SCc4ccccc4Cl)n2)Cc2c(CO)cnc(C)c2O3)c1	.	.
O=C(O)CSc1nnnn1-c1ccc2c(c1)OCCO2	.	.
O=C(NC1CCCCC1)N1CCCC(c2nc3ccccc3[nH]2)C1 (stereo not given)	?	5µM
O=C(CSc1nc2c([nH]c3ccccc32)c(=O)n1-c1ccc(Cl)cc1)N1CCc2ccccc21	.	.
COc1ccc(C(=O)NCc2ccc3c(c2)CCN3C(=O)c2ccccc2)cc1	.	.
SMILES	Cruzain Triton	Cruzain inh noDet
Cc1noc(/C=C/c2ccccc2F)c1S(=O)(=O)N1CCC(C(=O)NCC(C)c2ccccc2)CC1 (stereo not given)	.	.
CCN(C(=O)CSc1nc2ccccc2n1CC(=O)N(C)C1CCCCC1)c1ccccc1	.	.
CC1CCc2c(sc(NC(=O)CSc3ncnc4c3cnn4-c3ccccc3Cl)c2C#N)C1 (stereo not given)	.	10µM
CN(C)S(=O)(=O)c1ccc(NC(=O)c2cc(F)c(F)cc2Cl)cc1	.	.
COC(=O)c1sc(NC(=O)c2cc(-c3ccccc3)nc3ccccc23)c(C#N)c1C	.	.
COC(=O)[C@@H]1C[C@@H]2CC[C@@H](O)C[C@@H]2N1Cc1ccc(-c2ccccc2)cc1	.	.
CSc1cccc(-n2cc(-c3ccc4c(c3)OCO4)[nH]c2=O)c1	.	31.6µM
Cc1ccc(-c2nnn(CC(=O)N3c4ccccc4CCc4ccccc43)n2)cc1	.	?
CC(=O)c1ccc(NC(=O)CN2C(=O)/C(=C/C=C/c3ccccc3)SC2=S)cc1	.	10µM
COc1cc(/C=C/c2nc(C#N)c(N3CCCCC3)o2)cc(OC)c1OC	.	.
CCC(=O)Nc1cc2nn(-c3ccc(OC)cc3)nc2cc1C	.	?
CCn1c(NC(=S)Nc2ccccc2)nc2ccccc21	.	25µM
COc1cccc(-c2ccc3ncnc(N(C)C)c3c2)c1	.	.
CC(C)(C)C1CCC2(CC1)Nc1cccc3cccc(c13)N2	.	25µM
CCOC(=O)c1ccc(NC(=O)c2ccc3c(c2)c(C)c(C)n3Cc2ccc(F)cc2)cc1	.	7.94µM
FC(F)(F)c1ccccc1-c1ccc2ncnc(NCc3cccs3)c2c1	.	.
Cc1cccc(C)c1NC(=O)c1nc(S(C)(=O)=O)ncc1N(Cc1ccc(C(C)(C)C)cc1)Cc1ccco1	.	.
Cc1cccc(-c2nc(SCCCOc3ccccc3Cl)n3[nH]c(=O)cc3n2)c1	.	16µM
COc1ccc(-n2c(C)cc(-c3csc(NC(=O)c4ccc(S(=O)(=O)N(C)C)cc4)n3)c2C)cc1	.	10µM
CC[C@H]1C(c2cccc(Cl)c2)=NN(c2ccccc2)[C@@H]1CO	.	.
C[C@@H]1C(c2ccc(F)cc2)=NN(c2ccccc2)[C@H]1C(=O)N1CCOC1=O	.	.
CCOc1ccc(Nc2oc(-c3ccc(COc4ccc(C)cc4)o3)nc2C#N)cc1	.	3.2µM
COc1cc2c(c(OC)c1)C(c1cc(OC)c(OC)c(OC)c1)CC(=O)N2 (stereo not given)	.	.
N#Cc1c(NC(=O)CSc2nc(-c3ccccc3)cc(C(F)(F)F)n2)sc2c1CCC2	.	?
COc1cc(OC)cc(-c2nc3nc(C)c(CCC(=O)Nc4ccc(Cl)cc4)c(C)n3n2)c1	.	.
SMILES	Cruzain Triton	Cruzain inh noDet
CCS(=O)(=O)N1Cc2ccccc2CC1C(=O)Nc1nc2ccc(C)cc2s1 (stereo not given)	.	13µM
Cc1ccc(C(=O)c2sc(Nc3ccccc3F)c(S(=O)(=O)c3ccccc3)c2N)c(C)c1	.	6.31µM
COc1ccc(CNC(=O)Cc2c(C)c3cc4c(C)coc4c(C)c3oc2=O)cc1OC	.	.
CC(C)(N)C(=O)N[C@@H]1C(=O)N2[C@@H]1SC(C)(C)[C@H]2C(=O)O	.	.
Cc1cc(C(=O)CSc2nn3c(=O)c(C(C)(C)C)nnc3s2)c(C)n1-c1ccc(F)cc1	.	13µM
C=CCn1c(SCC(=O)Nc2ccccc2)nc2scc(-c3cccs3)c2c1=O	.	25µM
O=C(O)CCC(=O)Nc1cccc(C(=O)Nc2cccc(Cl)c2)c1	.	.
O=c1c2ccccc2[nH]c(=S)n1Cc1cccs1	.	25.1µM
COc1cc(OC)cc(-c2nnc(SCC(=O)c3ccc([N+](=O)[O-])cc3)o2)c1	.	.
COc1ccc(-c2nc3cnc(N4CCOCC4)nc3n(C[C@H]3CCCO3)c2=O)cc1	.	?
Cc1cccc(-c2c3c(=O)n(C)c(=O)n(C)c3c3c(C)nc4ccccc4n23)c1	.	.
Cc1cc2oc(=O)cc(CSc3nnc(C)n3N)c2cc1C(C)C	.	.
CC(C)c1ccc(CN(Cc2ccco2)c2cnc(S(C)(=O)=O)nc2C(=O)Nc2ccccc2)cc1	.	?
CCOC(=O)C(Sc1ncnc2c1sc1nc(N3CCOCC3)c3c(c12)CCCC3)c1ccccc1 (stereo not given)	.	3.2µM
Cc1cccc(C)c1Nc1sc(C(=O)c2ccccc2)c(N)c1C(=O)Nc1ccc(F)cc1	.	?
O=C(COC(=O)c1c2c(nc3ccccc13)CCCCC2)NCc1ccc2c(c1)OCO2	.	.
Cc1cccc(C2=NN(c3ccc(Br)cc3)[C@@H](C(=O)N3CCOC3=O)[C@@H]2c2ccc(F)cc2)c1	.	17.8µM
Cc1c(/C=N/NC(=O)CNc2ccccc2)c2ccccn2c1C(=O)c1ccc(Cl)cc1	.	?
COc1ccc(-n2c(C)nc3cc(C(=O)NC4CCCC4)ccc32)cc1	.	.
N#C/C(=C(/O)CSc1ccccc1C(=O)O)c1nc2ccccc2s1	.	.
CCC(C)(C)C1CCc2c(sc(NC(=O)C3c4ccccc4Oc4ccccc43)c2C(N)=O)C1 (stereo not given)	.	.
